Results reported in PubChem BioAssay AID1159580 (chemical genetic matrix, 2015).
About 2,000 (36%) of roughly 5,500 compounds were called active. Inconclusive results (about 18%) are left out. Cut-off read from the data, not from the text of the source: active = normalized growth mostly below about 0.91 (no sharp cut-off); inconclusive = no clear call, values can overlap the other calls; inactive = mostly above about 0.92. This is one part of the list.

Test: chemical genetic growth profiling, strain panel (AID 1159580);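 note: tested at 20 µM; growth read once vehicle control cultures reached saturation at 30 °C; 1 = growth at the plate median or of vehicle wells; lower values mean less growth of the strain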
Conditions: growth OD

Measured: normalized growth

NCC1CCC(C(=O)O)CC1 (stereo not drawn)
inactive: S. cerevisiae deletion strains, locus YKL009W, strain mrt4, stronger effect = lower value 0.97 | S. cerevisiae deletion strains, locus YKL068W, stronger effect = lower value 0.984 | S. cerevisiae deletion strains, locus YKL085W, strain MDH1 (second series), stronger effect = lower value 0.985 | S. cerevisiae deletion strains, locus YKL085W, strain MDH1, stronger effect = lower value 0.985 | S. cerevisiae deletion strains, locus YKL160W, strain elf1, stronger effect = lower value 0.997 | S. cerevisiae deletion strains, locus YKL190W, strain CNB1, stronger effect = lower value 0.995 | S. cerevisiae deletion strains, locus YKR001C, strain vps1, stronger effect = lower value 1.01 | S. cerevisiae deletion strains, locus YKR026C, strain gcn3, stronger effect = lower value 0.993 | S. cerevisiae deletion strains, locus YKR091W, strain srl3, stronger effect = lower value 0.997 | S. cerevisiae deletion strains, locus YLL001W, strain dnm1, stronger effect = lower value 0.998 | S. cerevisiae deletion strains, locus YLL026W, stronger effect = lower value 0.996 | S. cerevisiae deletion strains, locus YLL041C, strain sdh2, stronger effect = lower value 0.996 | S. cerevisiae deletion strains, locus YLR027C, strain aat2, stronger effect = lower value 0.989 | S. cerevisiae deletion strains, locus YLR039C, strain RIC1, stronger effect = lower value 0.975 | S. cerevisiae deletion strains, locus YLR058C, strain SHM2, stronger effect = lower value 1 | S. cerevisiae deletion strains, locus YLR102C, strain apc9, stronger effect = lower value 0.989 | S. cerevisiae deletion strains, locus YLR113W, strain HOG1, stronger effect = lower value 1 | S. cerevisiae deletion strains, locus YLR221C, strain rsa3, stronger effect = lower value 0.984 | S. cerevisiae deletion strains, locus YLR258W, strain gsy2, stronger effect = lower value 0.999 | S. cerevisiae deletion strains, locus YLR262C, strain YPT6 (second series), stronger effect = lower value 0.984 | S. cerevisiae deletion strains, locus YLR262C, strain YPT6, stronger effect = lower value 0.953 | S. cerevisiae deletion strains, locus YLR268W, strain sec22, stronger effect = lower value 0.991 | S. cerevisiae deletion strains, locus YLR320W, strain mms22, stronger effect = lower value 0.992 | S. cerevisiae deletion strains, locus YLR330W, strain CHS5, stronger effect = lower value 0.991 | S. cerevisiae deletion strains, locus YLR342W, strain FKS1 (second series), stronger effect = lower value 0.986 | S. cerevisiae deletion strains, locus YLR342W, strain FKS1, stronger effect = lower value 0.998 | S. cerevisiae deletion strains, locus YLR357W, strain rsc2, stronger effect = lower value 0.996 | S. cerevisiae deletion strains, locus YLR370C, strain arc18, stronger effect = lower value 0.996 | S. cerevisiae deletion strains, locus YLR371W, strain rom2, stronger effect = lower value 1 | S. cerevisiae deletion strains, locus YLR384C, strain iki3, stronger effect = lower value 0.999 | S. cerevisiae deletion strains, locus YLR418C, strain cdc73, stronger effect = lower value 0.97 | S. cerevisiae deletion strains, locus YML016C, strain PPZ1, stronger effect = lower value 0.999 | S. cerevisiae deletion strains, locus YML032C, strain rad52, stronger effect = lower value 1.01 | S. cerevisiae deletion strains, locus YML120C, strain ndi1, stronger effect = lower value 0.974 | S. cerevisiae deletion strains, locus YML124C, strain tub3, stronger effect = lower value 0.998 | S. cerevisiae deletion strains, locus YMR058W, strain fet3, stronger effect = lower value 0.988 | S. cerevisiae deletion strains, locus YMR078C, strain ctf18, stronger effect = lower value 0.98 | S. cerevisiae deletion strains, locus YMR125W, strain sto1, stronger effect = lower value 0.999 | S. cerevisiae deletion strains, locus YMR129W, stronger effect = lower value 0.999 | S. cerevisiae deletion strains, locus YMR205C, strain PFK2, stronger effect = lower value 0.989 | S. cerevisiae deletion strains, locus YMR223W, strain ubp8, stronger effect = lower value 0.987 | S. cerevisiae deletion strains, locus YMR231W, strain pep5, stronger effect = lower value 0.999 | S. cerevisiae deletion strains, locus YMR307W, strain GAS1, stronger effect = lower value 1.01 | S. cerevisiae deletion strains, locus YNL067W, strain RPL9B, stronger effect = lower value 1.03 | S. cerevisiae deletion strains, locus YNL071W, strain lat1, stronger effect = lower value 0.989 | S. cerevisiae deletion strains, locus YNL153C, strain GIM3, stronger effect = lower value 1.06 | S. cerevisiae deletion strains, locus YNL183C, strain NPR1, stronger effect = lower value 0.946 | S. cerevisiae deletion strains, locus YNL209W, strain ssb2, stronger effect = lower value 1.02 | S. cerevisiae deletion strains, locus YNL233W, strain BNI4, stronger effect = lower value 1.03 | S. cerevisiae deletion strains, locus YNL248C, strain rpa49, stronger effect = lower value 0.988 | S. cerevisiae deletion strains, locus YNL250W, strain rad50, stronger effect = lower value 0.979 | S. cerevisiae deletion strains, locus YNL271C, strain bni1, stronger effect = lower value 0.978 | S. cerevisiae deletion strains, locus YNL298W, strain CLA4, stronger effect = lower value 0.987 | S. cerevisiae deletion strains, locus YNL307C, strain MCK1, stronger effect = lower value 0.999 | S. cerevisiae deletion strains, locus YNL322C, strain KRE1 (second series), stronger effect = lower value 0.992 | S. cerevisiae deletion strains, locus YNL322C, strain KRE1, stronger effect = lower value 0.991 | S. cerevisiae deletion strains, locus YNR049C, strain mso1, stronger effect = lower value 0.991 | S. cerevisiae deletion strains, locus YNR052C, strain pop2, stronger effect = lower value 0.985 | S. cerevisiae deletion strains, locus YOL006C, strain TOP1, stronger effect = lower value 1.1 | S. cerevisiae deletion strains, locus YOL012C, strain htz1 0.934 | S. cerevisiae deletion strains, locus YOL147C, strain pex11, stronger effect = lower value 0.99 | S. cerevisiae deletion strains, locus YOR001W, strain rrp6, stronger effect = lower value 0.998 | S. cerevisiae deletion strains, locus YOR061W, strain CKA2, stronger effect = lower value 1 | S. cerevisiae deletion strains, locus YOR069W, strain VPS5, stronger effect = lower value 0.986 | S. cerevisiae deletion strains, locus YOR070C, strain gyp1, stronger effect = lower value 0.993 | S. cerevisiae deletion strains, locus YOR080W, strain dia2, stronger effect = lower value 0.987 | S. cerevisiae deletion strains, locus YOR083W, strain WHI5, stronger effect = lower value 1 | S. cerevisiae deletion strains, locus YOR106W, strain vam3, stronger effect = lower value 1.01 | S. cerevisiae deletion strains, locus YOR136W, strain idh2, stronger effect = lower value 0.991 | S. cerevisiae deletion strains, locus YOR144C, strain elg1, stronger effect = lower value 1 | S. cerevisiae deletion strains, locus YOR184W, strain ser1, stronger effect = lower value 0.981 | S. cerevisiae deletion strains, locus YOR231W, strain MKK1, stronger effect = lower value 1.05 | S. cerevisiae deletion strains, locus YOR265W, strain rbl2, stronger effect = lower value 0.994 | S. cerevisiae deletion strains, locus YOR270C, strain vph1, stronger effect = lower value 0.987 | S. cerevisiae deletion strains, locus YOR290C, strain snf2, stronger effect = lower value 1.01 | S. cerevisiae deletion strains, locus YOR316C, strain cot1, stronger effect = lower value 0.992 | S. cerevisiae deletion strains, locus YPL051W, strain arl3, stronger effect = lower value 0.993 | S. cerevisiae deletion strains, locus YPL078C, strain atp4, stronger effect = lower value 0.993 | S. cerevisiae deletion strains, locus YPL106C, strain sse1, stronger effect = lower value 0.967 | S. cerevisiae deletion strains, locus YPL240C, strain hsp82, stronger effect = lower value 0.989 | S. cerevisiae deletion strains, locus YPL241C, strain CIN2, stronger effect = lower value 0.996 | S. cerevisiae deletion strains, locus YPL256C, strain CLN2, stronger effect = lower value 1.02 | S. cerevisiae deletion strains, locus YPR119W, strain clb2, stronger effect = lower value 0.994 | S. cerevisiae deletion strains, locus YPR141C, strain kar3, stronger effect = lower value 0.998 | S. cerevisiae deletion strains, locus YPR163C, strain tif3, stronger effect = lower value 0.992 | S. cerevisiae deletion strains, locus YPR167C, strain met16, stronger effect = lower value 0.989 | S. cerevisiae deletion strains, strain wtn01, stronger effect = lower value 0.979 | S. cerevisiae strains, strain wild type, stronger effect = lower value 0.995
